Counter-ions that a name gives are not always drawn. ± gives the standard deviation of the averaged measurements.
Columns and labels:
IMR-90 = assay: relative cell viability (ATPlite) vs untreated control (fraction); higher = less toxic; conditions: 1 µM; 72 h
K562 [1] = assay: as above; conditions: 1 µM; 72 h
K562 [2] = assay: relative cell viability (ATPlite) vs untreated control, with imatinib (fraction); higher = less toxic; conditions: 1 µM; 72 h; imatinib 0.125 µM

SMILES	relative cell viability (IMR-90)	relative cell viability (K562 [1])	relative cell viability (K562 [2])
N#Cc1c(C2CCNCC2)cc(-c2c(O)cccc2OCC2CC2)nc1N [IKK-2 Inhibitor VIII]	1.01 ± 0.12	0.871 ± 0.048	0.718 ± 0.021
CS(=O)(=O)c1ccc(-c2nc(-c3ccc(F)cc3)c(-c3ccncc3)[nH]2)cc1	1.03 ± 0.08	0.831 ± 0.064	0.703 ± 0.043
NC(=O)Nc1sc(-c2ccccc2)cc1C(N)=O [IKK-2 Inhibitor VI]	0.942 ± 0.1	0.861 ± 0.097	0.695 ± 0.056
CN1C(=O)C(c2c[nH]c3ccccc23)=C(c2c[nH]c3ccccc23)C1=O [Bisindolylmaleimide V]	0.936 ± 0.091	0.88 ± 0.053	0.77 ± 0.0092
Nc1nccc(-c2c(-c3ccc(F)cc3)ncn2C2CCNCC2)n1	0.923 ± 0.084	0.755 ± 0.05	0.662 ± 0.046
CC[C@H](CO)Nc1nc(NCc2ccccc2O)c2ncn(C(C)C)c2n1 [Olomoucine II]	1.07 ± 0.073	0.758 ± 0.02	0.715 ± 0.028
CN1C(=O)C(Cc2c[nH]c3ccccc23)NC1=S (stereo unspecified) [Necrostatin-1]	0.915 ± 0.058	0.921 ± 0.1	0.785 ± 0.044
O=C1c2ccccc2-c2nc3nnnn3nc21 [PDK1/Akt/Flt Dual Pathway Inhibitor]	0.856 ± 0.069	0.028 ± 0.0014	0.0249 ± 0.0025
N#Cc1cc([N+](=O)[O-])c2sc(C(N)=O)[n+]([O-])c2c1 [Polo-like Kinase Inhibitor II, BTO-1]	1.01 ± 0.12	0.88 ± 0.081	0.709 ± 0.056
CCC(=O)Nc1ccc2ncnc(Nc3cccc(Br)c3)c2c1	0.982 ± 0.058	0.903 ± 0.031	0.743 ± 0.05
Brc1c(Br)c(Br)c2n[nH]nc2c1Br [Casein Kinase II Inhibitor I]	1 ± 0.059	0.952 ± 0.068	0.833 ± 0.03
COc1cc2c(cc1OC)-c1[nH]nc(Nc3cccc(F)c3)c1C2 [PDGF Receptor Tyrosine Kinase Inhibitor IV]	0.43 ± 0.07	0.0468 ± 0.0021	0.0404 ± 0.0032
O=C1C(Cl)=C(N2C(=O)CCC2=O)C(=O)c2ccccc21 [MEK Inhibitor II]	1.01 ± 0.11	0.802 ± 0.089	0.653 ± 0.071
COc1ccc(OC)c2c(=S)c3ccccc3[nH]c12	0.981 ± 0.051	0.927 ± 0.054	0.795 ± 0.041
c1ccc(-c2cnc(Nc3ccc(OCCN4CCCC4)cc3)s2)cc1 [Flt-3 Inhibitor III]	0.924 ± 0.052	0.916 ± 0.065	0.797 ± 0.031
N#CCCc1ccc2c(c1)-c1[nH]c3ccc([N+](=O)[O-])cc3c1CC(=O)N2 [Alsterpaullone, 2-Cyanoethyl]	1 ± 0.039	0.307 ± 0.05	0.153 ± 0.036

SMILES	relative cell viability (IMR-90)	relative cell viability (K562 [1])	relative cell viability (K562 [2])
COc1ccc2c(c1)c1c3c(c4c5ccccc5n(C)c4c1n2CC(O)CN(C)C)C(=O)NC3=O (stereo unspecified) [Gö 7874, Hydrochloride]	0.87 ± 0.034	0.901 ± 0.025	0.775 ± 0.031
CCCCCCOC(=O)[C@]1(O)C[C@@H]2O[C@@]1(C)n1c3ccccc3c3c4c(c5c6ccccc6n2c5c31)C(=O)NC4	1.05 ± 0.14	0.825 ± 0.056	0.764 ± 0.02
Cn1cc(C2=C(c3cn(CCCSC(=N)N)c4ccccc34)C(=O)NC2=O)c2ccccc21	0.967 ± 0.2	0.834 ± 0.1	0.733 ± 0.062
COc1ccc(CNC(=O)Nc2ncc([N+](=O)[O-])s2)cc1 [GSK-3b Inhibitor VIII]	0.978 ± 0.09	0.82 ± 0.048	0.713 ± 0.049
COc1cc2ncnc(Nc3ccc(Cl)cc3Cl)c2cc1OC [Ste11 MAPKKK Activation Inhibitor]	0.946 ± 0.13	0.802 ± 0.084	0.71 ± 0.076
c1cc(-c2cnn3cc(-c4ccc(OCCN5CCCCC5)cc4)cnc23)ccn1 [AMPK Inhibitor, Compound C]	0.86 ± 0.092	0.883 ± 0.072	0.834 ± 0.051
O=C(Nc1ccncc1)Nc1c(Cl)cc(Cl)cc1Cl [Rho Kinase Inhibitor II]	1.08 ± 0.11	0.856 ± 0.056	0.743 ± 0.03
COc1ccc2c(c1)c(C1=C(c3c[nH]c4ccccc34)C(=O)NC1=O)cn2CCCN(C)C	0.969 ± 0.082	0.872 ± 0.06	0.755 ± 0.051
O=C(Nc1ccc(Cl)cc1)c1ccccc1NCc1ccncc1 [VEGF Receptor Tyrosine Kinase Inhibitor II]	0.987 ± 0.064	0.852 ± 0.056	0.802 ± 0.036
O=C1NCCc2[nH]c(-c3ccnc(-c4cnc5ccccc5c4)c3)cc21 [MK-2 Inhibitor III]	0.884 ± 0.11	0.837 ± 0.085	0.709 ± 0.057
CCCCn1c2ccc(O)cc2c2c3c(c(-c4ccccc4Cl)cc21)C(=O)NC3=O [Wee1 Inhibitor II]	0.754 ± 0.44	0.876 ± 0.086	0.748 ± 0.1
c1ccc(-c2n[nH]c3c2oc2ccccc23)cc1	0.943 ± 0.083	0.868 ± 0.038	0.732 ± 0.04
Cn1cnc2cc3c(Nc4cccc(Br)c4)ncnc3cc21	0.973 ± 0.054	1.02 ± 0.078	0.874 ± 0.02
COc1nccc(-c2c(-c3ccc(F)cc3)ncn2C2CCC(O)CC2)n1 (stereo unspecified)	0.964 ± 0.038	0.86 ± 0.11	0.794 ± 0.067
COc1cc2ncnc(Nc3ccc(Oc4ccccc4)cc3)c2cc1OC [Src Kinase Inhibitor I]	0.956 ± 0.063	0.839 ± 0.088	0.692 ± 0.05
NC(N)=NCCNS(=O)(=O)c1cccc2cnccc12 [HA 1004, Dihydrochloride]	1.01 ± 0.1	0.851 ± 0.066	0.756 ± 0.015

Source: the supplement of paper PMC4100887
